Screening data as filed in PubChem.
Sampled rows, rich in hits. Any-hit rate of the full collection: about 4.5%.
FXN GAA850 act – activators of GAA850 frataxin (FXN) promoter; AID 540364; HEK293 lucGAA850 FXN promoter luciferase reporter, 24 h; percent of 10 µM SAHA response; actives 0.56% (n = 360,000); activation, % at 6 µM;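 active means activation above the average of all compounds screened plus 3 SD, cutoff fixed separately per campaign, cut at about 7.5% in these data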;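 further: 0% = DMSO wells and 100% = 10 µM SAHA wells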
DAX1 inh-1 – NR0B1 (DAX1) inhibition; P51843; HEK293 Gal4-DAX1 luciferase reporter, luminescence; inhibition, % at 6.75 µM; actives 0.99% (n = 340,000); AID 504766;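 active means inhibition above the mean over all tested compounds plus 3 SD, cut at about 4.2% in these data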;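 further: 0% = DAX1-transfected cells with DMSO and 100% = empty-vector control cells with DMSO; inhibition shows as a rise in luminescence from relieved DAX1 repression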
Target sequence (P51843 207-470 limits assumed): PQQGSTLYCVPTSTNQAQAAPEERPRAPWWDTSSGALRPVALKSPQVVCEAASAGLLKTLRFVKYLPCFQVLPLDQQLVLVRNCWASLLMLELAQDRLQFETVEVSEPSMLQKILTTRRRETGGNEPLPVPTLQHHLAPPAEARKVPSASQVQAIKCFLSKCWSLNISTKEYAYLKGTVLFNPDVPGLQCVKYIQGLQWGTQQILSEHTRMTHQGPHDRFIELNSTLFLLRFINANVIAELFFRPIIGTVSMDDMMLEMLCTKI
hcDAF-12 act – activators of H. contortus DAF-12 nuclear receptor; HEK293 hcDAF-12 lit1-tk-luc reporter, luminescence; 0% DMSO, 100% Δ7-dafachronic acid; activation, % at 6.8 µM; actives 1.4% (n = 370,000);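 active means activation above the mean of all tested compounds plus 3 SD, cut at about 5.5% in these data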;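 further: 100% = response to 3 µM Δ7-dafachronic acid high control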
hgDAF-12 ag – hgDAF-12 agonism, primary luciferase screen; HEK293 GAL4-hgDAF12 UAS-luciferase reporter, agonist luminescence; normalized to butyrate control; activation, % at 6.8 µM; actives 1.8% (n = 370,000); AID 687014;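 active means activation above a cutoff set at the mean of all screened compounds plus 3 SD, cut at about 10% in these data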;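 further: 0% = DMSO wells and 100% = sodium butyrate wells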
DAX1 inh-2 – inhibitors of DAX1 repression of SF-1 activated StAR promoter; HEK293T StAR-luciferase reporter, SF-1/DAX-1 repression relief; actives 1.1% (n = 370,000); inhibition, % at 6.8 µM;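 active means inhibition above the mean over all tested compounds plus 3 SD, cut at about 3.6% in these data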;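 further: 0% = DAX-1 cells with DMSO and 100% = cells lacking DAX-1 with DMSO; higher inhibition means more luminescence from relief of DAX-1 repression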
ssDAF-12 act – activators of S. stercoralis DAF-12 nuclear receptor; actives 1% (n = 370,000); AID 652126; activation, % at 6.8 µM; HEK293 ssDAF-12/GRIP1 lit1-tk-luc reporter, luminescence; % of 3 µM dafachronic acid response;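 active means activation above the mean over all tested compounds plus 3 SD, cut at about 0.9% in these data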;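 further: 0% = DMSO-only wells and 100% = 3 µM delta7-dafachronic acid wells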
Active calls of the source: *; / = no result given.

SMILES | FXN GAA850 act | DAX1 inh-1 | hcDAF-12 act | hgDAF-12 ag | DAX1 inh-2 | ssDAF-12 act
O=S(=O)(c1ccccc1Br)N(Cc1cn(CC2CCCCC2)nn1)C1CC1 | / | / | 2 | 5 | -1 | -1
O=C(Nc1nc(-c2ccccc2)cs1)Nc1ccc(F)cc1F | 1 | 4.7* | -2 | 5 | -2 | -2
CC(=O)Nc1ccc(-c2cc(C(=O)O)c3ccc(C)cc3n2)cc1 | 0 | 0 | 0 | 1 | 1 | 0
O=C(O)c1nn(CCOc2ccc(Br)cc2)c(=O)c2ccccc12 | 1 | 0 | -1 | 0 | 1 | 0
O=C(NC(=S)Nc1ccc(Cl)cn1)c1cccs1 | 2 | 5.5* | 4 | 10 | 2 | 1.1*
CC(C)C(=O)Nc1nnc(Cc2c[nH]c3ccccc23)s1 | 4 | 0 | 1 | 0 | 0 | -2
Cc1cc(NS(=O)(=O)c2ccc(NC(=O)CSc3nnc(-c4ccccn4)n3Cc3ccco3)cc2)nc(C)n1 | / | / | -3 | -2 | 1 | -1
COc1ccc(C=Nn2c(-c3ccc(F)cc3)n[nH]c2=S)c(OC)c1OC | / | / | -2 | -2 | -1 | -1
CC(=O)Nc1cccc(/C(C)=N/NC(=O)c2cc(-c3ccncc3)nc3ccccc23)c1 | -2 | -2 | 0 | 3 | 1 | -2
Cc1cc(Nc2cnc3ccccc3n2)n(-c2ccccc2)n1 | 1 | 0 | 4 | 0 | -1 | 1.9*
COC(=O)c1ccc(C(=O)OC)c(NC2=NS(=O)(=O)c3ccccc32)c1 | -1 | 0 | -1 | -1 | 0 | 0
CCn1c(SCC(=O)Nc2ccc3c(c2)OCO3)nnc1C1CC1 | 0 | 4.9* | 0 | 2 | 0 | 0
Cc1cccc(N2CCN(S(=O)(=O)c3c(C)noc3/C=C/N(C)C)CC2)c1C | 1 | 1 | -2 | 1 | 0 | -1
CCCc1nc2ccc(C)cn2c1Cc1ccccc1OC | / | / | 4 | 1 | -1 | 0
CC1CCc2nn(CC(=O)NCCN3CCCCC3C)cc2C1 (stereo unspecified) | 1 | 5.8* | -1 | 5 | 1 | -1
O=c1[nH]c(S)c(/C=C2\C=Nc3ccccc32)s1 | 0 | / | 4 | 2 | 0 | 1.2*
CCN1CCN(CC(=O)c2c[nH]c3ccccc23)CC1 | 1 | 0 | 5.6* | -2 | 1 | 1
Cc1ccc(N=CNc2ccc(C)cc2C)c(C)c1 | 1 | / | 0 | -1 | 0 | 1.8*
C[C@H]1CCCN1c1ccc2c(c1)O[C@@H]1CCN(C1)S2(=O)=O | / | / | 0 | 5 | -1 | -1
Cc1ccc(C)c(NC(=O)C2CCCN2S(=O)(=O)c2cccc3cccnc23)c1 (stereo unspecified) | / | / | -3 | 2 | -1 | -1
CN(C)CCN1CC(O)=C(c2nc3ccccc3s2)C1=N | 3 | 4.8* | -1 | 4 | 0 | -1
CCNC(=O)c1ccc(=O)n(Cc2ccc(Cl)cc2Cl)c1 | 1 | 1 | 0 | -2 | 0 | -1
CN1CCN(CCn2c(=S)[nH]c3ccccc3c2=O)CC1 | 2 | -1 | -1 | -4 | 0 | -1
Cc1cc2ncc(-c3ccc(Cl)cc3)cn2n1 | 5 | 2 | 2 | 11* | 3.7* | -1
Brc1ccc(-c2nn3c(-c4ccccc4)nnc3s2)o1 | / | / | -2 | 3 | -2 | -1
SMILES | FXN GAA850 act | DAX1 inh-1 | hcDAF-12 act | hgDAF-12 ag | DAX1 inh-2 | ssDAF-12 act
O=C(Nc1ccc(CN2CCOCC2)cc1)c1ccccc1F | 4 | 0 | 2 | 12* | 3 | 0
O=C(c1cc2ccccc2oc1=O)N(Cc1ccco1)C1CCS(=O)(=O)C1 (stereo unspecified) | 7 | 1 | 5 | 13* | 1 | 0
Nc1ccc2c(c1)C/C(=C/c1ccco1)C2=O | 6 | 3 | 5 | 2 | 1 | 0
O=C(Nc1cnc2ccccc2c1)c1cccc(-n2cnnn2)c1 | 2 | 3 | 6.3* | 9 | 1 | 0
O=C(CCC(=O)c1cccs1)NCCc1ccc(F)cc1 | 0 | 2 | 3 | -3 | 3.8* | 0
Cc1[nH]c2ccccc2c1C(=O)C(=O)NC1CC1 | 2 | 1 | 3 | 1 | 0 | 0
N#CCn1c(CCl)nc2ccccc2c1=O | 0 | 3 | 0 | -3 | 0 | -1
COc1ccc(Br)cc1-c1noc(-c2ccccc2F)n1 | 1 | -1 | 0 | -2 | 0 | -1
O=C(CNC(=O)c1ccc(Cl)cc1)OCC(=O)N1CCCC1 | 0 | 1 | -1 | -3 | 0 | -1
CC(C)CC(CCOCCO)NC(=O)OCc1ccccc1[N+](=O)[O-] (stereo unspecified) | / | / | 0 | 1 | / | -1
Cc1ccc2nc(SCC(=O)Nc3ccc4[nH]c(=O)[nH]c4c3)[nH]c2c1 | 1 | 0 | 3 | 2 | 3 | 1.0*
Oc1[nH]c2ccccc2c1/C=N/c1nccs1 | 1 | 2 | 5.7* | 6 | 1 | 1
O=C(CCNC(=O)c1ccccc1Cl)NNC(=O)c1ccccc1O | 1 | 1 | -1 | 2 | 1 | 0
COc1ccc(CN(C)CC#Cc2ccccc2)c(OC)c1 | / | / | 0 | 1 | -2 | -1
Nc1nc2n[nH]nc2c(=O)[nH]1 | -1 | 2 | 2 | 1 | 0 | 1.5*
COC(=O)c1ccc(NC(=O)COC(=O)COc2cccc3c2OC(C)(C)C3)cc1 | 2 | 2 | -1 | -2 | -1 | -1
Cc1ccc(S(=O)(=O)NCC(=O)N2CCN(c3ccccn3)CC2)s1 | / | / | -1 | -3 | -1 | -1
COc1ccc(CC(=O)OCC(=O)Nc2ccc(C(=O)Nc3ccc(OC)cc3)cc2)cc1 | 4 | 4.2* | -2 | -1 | 0 | -1
COc1cccc(CN2CCC2(C)C(=O)Nc2cccc(NS(C)(=O)=O)c2)c1OC (stereo unspecified) | -2 | / | -1 | -3 | -2 | -1
O=c1[nH]c2ccccc2nc1-c1cccs1 | 2 | 0 | 2 | 4 | 1 | 0
